These results are taken from PubChem BioAssay (NCATS).

Values joined by “and” are separate entries in the source; they are usually repeats but may differ in a detail not shown here. Identical values can stand only once. Unmarked numbers belong to inactive results. Records with an inconclusive call do not appear. Active and inactive are the calls of the source. Unless noted, the call rests on the fitted dose curve; in most records, active means well fitted curve in the direction sought with a large enough effect; inconclusive means small, poorly fitted or top-dose-only effect, or another doubt; inactive means no such curve, though single readings can be large; an effect the other way counts as inactive or inconclusive.

The nature of experiment [1]: Cellular Toxicity (caspase-3) SHSY5Y (AID 657). The procedure, abridged: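 qHTS, SH-SY5Y, 1500 cells/well, 5 h pre-incubation 37 °C; compound 16 h 37 °C; Caspase-Glo 3/7 1 h RT; luminescence. Norm.: DMSO = 0, 10 uM staurosporine = 100%. Hill fit → AC50.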
Experiment [2] can be described thus: Cellular Toxicity (caspase-3) SK-N-SH (AID 661).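 Further: 0% = DMSO basal and 100% = 10 µM staurosporine.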 The method in brief: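 Luminescent Caspase-Glo 3/7 read-out after 16 hr compound exposure of SK-N-SH neuroblastoma cells at 37 °C. Signal increase normalized to DMSO (basal) and 10 uM staurosporine (100%); AC50 from Hill equation fits of qHTS concentration-response data.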
Experiment [3] in a line: Cellular Toxicity (caspase-3) NIH 3T3 (AID 666).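 Further: 0% = DMSO basal and 100% = 100 µM tamoxifen stimulation.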 The method in brief: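 NIH 3T3, 1000 cells/well, 5 hr settle then 16 hr compound at 37°C; Caspase-Glo 3/7, 20 min RT, luminescence. DMSO = basal, 100 uM tamoxifen = 100%. Hill-equation AC50, qHTS.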
The nature of experiment [4]: MultiTox-Fluor Cytotoxicity Assay - LYMP1-003 - Dead Cells (AID 961). Further: nearly all actives have a fitted effect of over 70% in size. Further: potency means the concentration at half of the fitted maximal effect. The procedure, abridged:
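LYMP1-003 human lymphoblastoid cells (2500/well) exposed to compound 16 h at 37 C in complete medium; dead-cell protease read with bis-AAF-R110 fluorescence (Ex/Em 485/520) after 60 min at room temperature. Normalized to DMSO and 15 uM tetraoctylammonium bromide; AC50 from Hill fit.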

Experiment [5] is described as follows: Cell Viability - LYMP2-009 (AID 968). Further: nearly all actives have a fitted effect of over 55% in size. Further: potency means the concentration at half of the fitted maximal effect.
A short description of experiment [6]: Cell Viability - LYMP2-017 (AID 972).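 Further: cells exposed to compound for 24 hours at 37 °C; nearly all actives have a fitted effect of over 55% in size.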 Further: potency means the concentration at half of the fitted maximal effect. The method in brief:
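Luminescent ATP read-out (CellTiter-Glo, 30 min RT) reports viable cell number. Cells: human lymphoblastoid line, 2500 per well, 5 hr preincubation, 24 hr compound exposure at 37 C. AC50 is derived from qHTS concentration-response data using the standard Hill model.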

A short description of experiment [7]: Cell Viability - LYMP2-021 (AID 974).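 Further: compound exposure lasts 24 hours at 37 °C; nearly all actives have a fitted effect of over 55% in size.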 Further: potency means the concentration at half of the fitted maximal effect. The method in brief:
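ATP luminescence (CellTiter-Glo, 30 min RT) after 24 h compound exposure at 37 C; 2500 human lymphoblastoid cells/well, 5 h settle beforehand. Cytotoxicity = concentration-dependent ATP drop, AC50 by Hill fit.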

The nature of experiment [8]: Cell Viability - LYMP2-025 (AID 976). Further: potency means the concentration at half of the fitted maximal effect. The method in brief: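 CellTiter-Glo luminescence (cellular ATP) after 24 h compound exposure at 37 C; LYMP2-025 human lymphoblastoid cells, 2500/well, complete medium. Tetraoctylammonium bromide positive control. AC50 by Hill equation fit of qHTS concentration-response.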
Experiment [9] can be described thus: Cell Viability - LYMP2-007 (AID 979).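 Further: potency means the concentration at half of the fitted maximal effect; cells exposed to compound for 24 h before reading; nearly all actives have a fitted effect of over 60% in size.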 The method in brief: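 qHTS cytotoxicity: 2500 cells/well, 5 hr 37 C settle, compound 24 hr 37 C, CellTiter-Glo 30 min RT, luminescence. Decrease in ATP = toxicity. AC50 by standard Hill equation; tetraoctylammonium bromide positive control.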
The nature of experiment [10]: Cell Viability - LYMP2-012 (AID 982).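 Further: cellular ATP by luciferase luminescence where a drop means cytotoxicity; cells exposed to compound for one day before reading; nearly all actives have a fitted effect of over 55% in size.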 Further: potency means the concentration at half of the fitted maximal effect.
Experiment [11] in a line: Cell Viability - LYMP2-020 (AID 986). Further: nearly all actives have a fitted effect of over 55% in size. Further: potency means the concentration at half of the fitted maximal effect. The method in brief:
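qHTS, 2500 cells/well; 5 hr then 24 hr compound exposure, 37 C; CellTiter-Glo luminescence after 30 min RT; ATP decrease taken as cytotoxicity; AC50 via Hill equation; tetraoctylammonium bromide positive control.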

Experiment [12] can be described thus: Cell Viability - LYMP1-002 - Assay at 40 hr (AID 994). Further: nearly all actives have a fitted effect of over 60% in size. Further: potency means the concentration at half of the fitted maximal effect. The procedure, abridged:
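qHTS cytotoxicity; 2500 cells/well, 5 hr 37 C settle, compound 40 hr 37 C. CellTiter-Glo, 30 min RT, luminescence (ATP). Concentration-response, Hill fit → AC50. Pos. ctrl tetraoctylammonium bromide.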

Experiment [13] deals with Voltage-gated inwardly rectifying potassium channel KCNH2 (Homo sapiens) (UniProt Q12809). Nature of the experiment: qHTS Assay for Small Molecule Inhibitors of the Human hERG Channel Activity (AID 588834).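 Further: top concentration of the series differs between compounds; on the % scale 0 is the no-effect control and ±100 the full control effect; lower thallium flux fluorescence means stronger hERG block; nearly all actives have a fitted effect of over 50% in size.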 The procedure, abridged: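 Step 1: BacMam hERG transduction of U2OS, 4 hrs RT. Step 2: overnight 37 °C, plate 2000 cells/well, 4 hr. Step 3: FluxOR load, compound 10 min, stimulate, read fluorescence.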
A general note: qHTS replaces the single test concentration by a dilution series.

Experiment [14] in a line: qHTS assay for small molecule disruptors of the mitochondrial membrane potential - 5 hr assay (AID 651755; calls by dose curve; further: nearly all actives have a fitted effect of over 40% in size; further: potency means the concentration at half of the fitted maximal effect). The procedure, abridged: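 Seed HepG2 overnight, add compound, incubate 5 hr at 37C and 5% CO2, stain 30 min with Mito-MPS, then measure monomer (490/535 nm) and aggregate (540/590 nm) fluorescence.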
The target of experiment [15] is Peroxisome proliferator-activated receptor alpha (Homo sapiens) (UniProt Q07869). Nature of the experiment: qHTS assay for small molecule agonists of the peroxisome proliferator-activated receptor alpha (PPARalpha) signaling pathway (AID 651778). Further: % of control where 0% means no effect. The settings on record: PathHunter PPARalpha complementation, chemiluminescence, 6 h; max response: hits give high values. The method in brief: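 Cells plated at 2,000/well and held overnight at 37 C, 5% CO2, then compound added by pin tool for 6 hr; after PathHunter detection reagent and 60 min at room temperature, chemiluminescence from enzyme complementation was read.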

Experiment [16] is described as follows: qHTS assay for small molecule antagonists of the retinoid-related orphan receptor gamma (ROR-gamma) signaling pathway - cell viability counter screen (AID 720652; active means well fitted curve in the direction sought with a large enough effect in the repeat runs; an effect the other way counts as inactive or inconclusive;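 further: compound exposure lasted 16 hr before ATP read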; further: potency means the concentration at half of the fitted maximal effect). The procedure, abridged: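 CHO RORE-LUC/TET-ROR line, 1,000 cells/well, 37 C 5% CO2 5 hr; cpd or DMSO + doxycycline induction, 16 hr. CellTiter-Glo, 30 min RT, luminescence = ATP content.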
Experiment [17] can be described thus: qHTS assay for small molecule agonists of the antioxidant response element (ARE) signaling pathway measured by Nrf2-dependant transcriptional activity - cell viability counter screen (AID 720653; active means well fitted curve in the direction sought with a large enough effect in the repeat runs; an effect the other way counts as inactive or inconclusive; further: potency means the concentration at half of the fitted maximal effect; on max response: on the % scale 0 is the no-effect control and ±100 the full control effect). The note with it: ARE-bla HepG2 viability, CellTiter-Glo ATP luminescence, 16 h; max response: hits give low values. The procedure, abridged: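 ARE-bla HepG2 cells (2,000/well) rested 5 hrs at 37C/5% CO2, then exposed to compounds in DMSO for 16 hrs. Viability was read in the same wells as intracellular ATP by luminescence, 30 min at room temperature after reagent addition.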

The nature of experiment [18]: Cell Viability - HepG2 (AID 433; calls by dose curve;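 further: potency means the concentration at half of the fitted maximal effect; potency for ATP loss meaning cytotoxicity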). The note with it: qHTS. The method in brief: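 Read-out is luciferase-based quantitation of cellular ATP as a measure of viable HepG2 cells after 40 h treatment at 37 °C. Signal decrease is scaled between DMSO-only and 100 uM tamoxifen controls, with AC50 fitted by the Hill equation.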
Experiment [19] in a line: Cell Viability - LYMP1-002 - Assay at 24 hr (AID 993). Further: potency means the concentration at half of the fitted maximal effect. The procedure, abridged: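 CellTiter-Glo luminescence (intracellular ATP) after 24 h compound exposure, 37 C, in LYMP1-002 human lymphoblastoid cells; decreased ATP taken as cytotoxicity. AC50 from standard Hill fit of concentration-response curves.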
The nature of experiment [20]: Cell Viability - Hek293 (AID 427;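 active means compounds whose dose-response curve shows a full or clear partial loss of cell viability, called from curve shape rather than a numeric limit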;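 further: potency means the concentration at half of the fitted maximal effect; cells exposed to compound for 40 hours at 37 °C before reading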). The settings on record: qHTS. The procedure, abridged:
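HEK293 cells in complete medium were exposed to compound for 40 hr at 37 °C, then cellular ATP was read by CellTiter-Glo luminescence. Data were normalized to DMSO (basal) and 100 uM tamoxifen (100% inhibition), and AC50 came from Hill fits.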

Sequence of Voltage-gated inwardly rectifying potassium channel KCNH2 (Homo sapiens) (Q12809 whole entry, looked up): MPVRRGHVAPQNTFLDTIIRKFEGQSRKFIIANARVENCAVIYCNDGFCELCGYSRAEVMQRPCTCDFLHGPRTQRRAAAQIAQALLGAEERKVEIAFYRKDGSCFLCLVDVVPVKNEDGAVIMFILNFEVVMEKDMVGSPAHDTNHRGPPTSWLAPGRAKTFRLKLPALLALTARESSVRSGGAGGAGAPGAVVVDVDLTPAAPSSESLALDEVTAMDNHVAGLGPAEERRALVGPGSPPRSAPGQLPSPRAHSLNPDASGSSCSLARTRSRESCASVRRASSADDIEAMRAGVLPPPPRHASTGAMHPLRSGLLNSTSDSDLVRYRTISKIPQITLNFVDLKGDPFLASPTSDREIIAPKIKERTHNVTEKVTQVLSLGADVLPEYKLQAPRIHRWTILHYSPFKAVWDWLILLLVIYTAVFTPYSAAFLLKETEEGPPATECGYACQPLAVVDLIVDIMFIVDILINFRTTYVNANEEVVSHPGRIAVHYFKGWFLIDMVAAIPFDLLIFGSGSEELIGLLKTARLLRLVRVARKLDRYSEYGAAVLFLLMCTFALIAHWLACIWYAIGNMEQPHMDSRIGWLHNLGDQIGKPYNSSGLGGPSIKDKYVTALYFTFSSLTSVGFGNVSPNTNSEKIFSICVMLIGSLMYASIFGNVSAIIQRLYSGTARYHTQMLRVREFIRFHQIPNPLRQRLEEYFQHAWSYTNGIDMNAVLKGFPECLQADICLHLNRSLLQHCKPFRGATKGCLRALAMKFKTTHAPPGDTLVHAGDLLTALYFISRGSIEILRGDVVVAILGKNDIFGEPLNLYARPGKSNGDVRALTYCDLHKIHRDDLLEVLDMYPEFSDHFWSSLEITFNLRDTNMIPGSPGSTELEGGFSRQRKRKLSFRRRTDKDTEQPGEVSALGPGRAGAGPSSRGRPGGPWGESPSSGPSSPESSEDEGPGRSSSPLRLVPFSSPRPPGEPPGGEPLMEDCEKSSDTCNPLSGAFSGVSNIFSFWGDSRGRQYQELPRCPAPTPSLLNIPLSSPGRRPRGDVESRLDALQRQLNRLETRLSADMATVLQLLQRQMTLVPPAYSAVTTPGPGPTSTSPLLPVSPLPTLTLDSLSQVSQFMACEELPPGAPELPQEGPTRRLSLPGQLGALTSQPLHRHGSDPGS
Sequence of Peroxisome proliferator-activated receptor alpha (Homo sapiens) (Q07869 whole entry, looked up): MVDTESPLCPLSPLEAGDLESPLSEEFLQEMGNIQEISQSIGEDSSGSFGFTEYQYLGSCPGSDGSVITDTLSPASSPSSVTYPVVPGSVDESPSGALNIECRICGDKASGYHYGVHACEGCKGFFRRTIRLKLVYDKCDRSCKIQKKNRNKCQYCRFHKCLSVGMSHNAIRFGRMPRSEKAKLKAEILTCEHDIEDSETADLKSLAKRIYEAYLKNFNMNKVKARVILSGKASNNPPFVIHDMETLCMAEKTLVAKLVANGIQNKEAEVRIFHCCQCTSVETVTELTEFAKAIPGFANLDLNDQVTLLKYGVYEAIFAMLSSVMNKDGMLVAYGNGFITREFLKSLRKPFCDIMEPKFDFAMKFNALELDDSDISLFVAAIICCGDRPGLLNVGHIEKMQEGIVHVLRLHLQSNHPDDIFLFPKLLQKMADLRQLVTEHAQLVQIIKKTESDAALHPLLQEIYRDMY

In the case of `O=C(CCl)c1ccccc1`, the Potency result in experiment [1], in experiment [12], in experiment [13] and in experiment [14] was “inactive” in each case. The result in [2] and in [3] was inactive. Besides, the Potency in experiment [4] was 31.6 µM (active); in experiment [5], 10 µM (active); in [6], 10 µM (active); in experiment [7], 10 µM (active); in experiment [8], 12.6 µM (active); in experiment [9], 10 µM (active). For the same molecule, the Potency in experiment [10] is 10 µM (active); in experiment [11], 7.94 µM (active); in experiment [16], 29.8 µM (active). Besides, the max response in experiment [15] is -2.05% and -1.03%; in experiment [17], -32.5% and -9.07%.

As to `Oc1c(Br)c(Br)c(Br)c(Br)c1Br`, the results for the Potency in experiment [18] and in experiment [14] were more than 92 µM and 33.5 µM (active), respectively. Besides, the Potency result in [1], in experiment [4], in [5], in experiment [6], in experiment [7] and in [8] was “inactive” in each case. Further, the Potency entry in experiment [10], in [11], in experiment [19], in [12], in [13] and in experiment [16] was “inactive” throughout. The outcome in experiment [2] and in experiment [3] was inactive. In addition, the max response in experiment [15] is 10%; in [17], -1.75%.

In the case of `CCCCCCCCn1sccc1=O`, the Potency in experiment [20] was 35.3 µM (active); in experiment [4], 7.94 µM (active); in experiment [5] it was 5.01 µM (active); in [6], 3.98 µM (active); in experiment [7] it was 3.98 µM (active); in [8], 6.31 µM (active). For the same molecule, the Potency in experiment [9] was 2.51 µM (active); in experiment [10] it was 3.98 µM (active); in experiment [11], 3.98 µM (active); in experiment [19], 12.6 µM (active); in experiment [12], 15.8 µM (active); in experiment [17], 50.1 µM (active). For the same molecule, the Potency entry in [1] and in experiment [14] was “inactive” in each case. Also, the outcome in experiment [2] and in experiment [3] was inactive.

On to `Oc1c(Cl)cc(Cl)cc1Cl`, for which the Potency in experiment [20] and in experiment [18] was more than 92 µM each time.

As for `N#CC(Cl)Cl`, the Potency was more than 92 µM in [20]; 15.8 µM (active) in experiment [5]; 39.8 µM (active) in experiment [6]; 25.1 µM (active) in experiment [7]; 39.8 µM (active) in experiment [8]; 20 µM (active) in experiment [9]. For the same molecule, the Potency in [11] is 10 µM (active); in experiment [16], 21.1 µM (active). Besides, the Potency result in experiment [1], in [4], in experiment [19], in [12], in [13] and in experiment [14] was “inactive” in each case. The outcome in [3] was inactive. Besides, the max response was -3.95% in [15] and -22.9% in [17].

As to `CC(=O)[O-].CC(=O)[O-].O.O.[Cd+2]`, the Potency result in experiment [1], in experiment [6], in experiment [8], in experiment [19], in [12] and in experiment [14] was “inactive” each time. In addition, the call in experiment [2] and in experiment [3] was inactive. Moreover, the Potency was 50.1 µM (active) in experiment [7], 39.8 µM (active) in [9], 8.41 µM (active) in [16] and 10 µM (active) in [17]. In addition, the max response in experiment [15] was -7.81%.
